Data on 34 molecules can be found in ChEMBL document CHEMBL1157539, “Thousands of chemical starting points for antimalarial lead identification” (Nature, 2010).

Structures are written as SMILES. Values joined by “and” are separate entries in the source; they are usually repeats but may differ in a detail not shown here. Identical values can stand only once.

In this experiment the test system is Plasmodium falciparum. Briefly: GSK_TCMDC: Inhibition of Plasmodium falciparum 3D7 in whole red blood cells, using parasite LDH activity as an index of growth. Test compounds present at 2uM. The format is functional.
As for `Cc1ccc(CC(C)(C)NCC(O)c2cccc(C(F)(F)F)c2)cc1.O=C(O)/C=C/C(=O)O` (centres undefined), the Inhibition is listed as 97%.
In the case of `CC[C@H]1CN2CC[C@H]1C[C@H]2[C@H](O)c1cc(-c2cccc(Cl)c2)nc2ccc(OC)cc12.Cl`, the Inhibition turned out to be 98%.
The figure for `CN1C2CCC1c1cc(NC(=O)c3cc(-c4ccc(Cl)cc4)cs3)ccc12.O=C(O)C(F)(F)F` (centres undefined) is 90%; for `Cc1[nH]c2c(C)cc(NS(C)(=O)=O)cc2c1C1CCN(CC2CCN(C(=O)/C=C/c3ccc(Cl)c(Cl)c3)CC2)CC1` it is 100%.
The figure for `CN1CC=C(c2c[nH]c3ccc(OC(=O)c4ccccc4)cc23)C1` is 96%; for `CC(=O)Nc1ccc(CN2CCC(N(C)c3cc(NC(=O)c4cccc(F)c4)ccn3)CC2)cc1.O=C(O)C(F)(F)F` it is 85%; for `Cc1cc(C)c(CC(C)NCC(O)c2cccc(C(F)(F)F)c2)c(C)c1.Cl` (centres undefined) it is 100%.
The figure for `CC1=CC(=O)[C@@H](O)[C@]2(C)[C@H]3[C@@]4(O)OC[C@@]35[C@@H](C[C@@H]12)OC(=O)C[C@H]5[C@@H](C)[C@H]4O` [CHAPARRINONE] is 99%.
Turning to `O=C(Nc1ccccc1C(F)(F)F)NC1CCC(CN2CCC(c3c[nH]c4ccccc34)CC2)CC1` (centres undefined), the Inhibition is 96% and 86%.
The figure for `CC[C@H]1CN2CC[C@H]1C[C@H]2[C@H](O)c1cc(-c2ccccc2C)nc2ccc(OC)cc12.Cl` is 100%.
In turn, `CCCCCc1cc(O)c2c(c1)OC(C)(C)CC2C1=CCN(Cc2ccccc2)CC1` (centres undefined) displayed an Inhibition of 99%.
The figure for `CCCCNC(c1ccc(Cl)cc1)C(O)c1ccc(Cl)cc1.Cl` (centres undefined) is 99%.
`Cl.O=C(/C=C/c1ccc(Cl)c(Cl)c1)NC1C2CCC1CC(CN1CCC(c3c[nH]c4ccccc34)CC1)C2` (centres undefined) had an Inhibition of 100%.
As for `CC(Cc1ccc(SCCSc2ccccc2)cc1)NCC(O)c1cccc(Cl)c1` (centres undefined), the figure is 98%.
The figure for `FC(F)(F)c1cccc(N2CCC(CN3CCC(c4c[nH]c5ccccc45)CC3)CC2)n1.O=C(O)C(F)(F)F` is 84%.
As for `C=C[C@H]1CN2CC[C@@H]1C[C@H]2[C@H](O)c1cc(-c2ccc(F)cc2)nc2ccc(OC)cc12.Cl`, the figure is 99%; as for `O=C(CCc1ccc(Cl)cc1Cl)NC1CCC(CN2CCC(c3c[nH]c4ccccc34)CC2)CC1` (centres undefined), 100% and 97%.
Regarding `Cc1ccc(CC(C)NCC(O)c2cccc(Cl)c2)cc1F.Cl` (centres undefined), the Inhibition turned out to be 95%.
`O=C(/C=C/c1ccc(Cl)c(Cl)c1)NCCCCCN1C2CCC1CC(c1c[nH]c3ccccc13)C2` (centres undefined) had an Inhibition of 98%.
On to `CCCCCCCc1cc(O)c2c3c(c(=O)oc2c1)CN(C)CC3`, for which the Inhibition is 97%.
The figure for `C/C=C1\CN2CC[C@H]1C[C@H]2[C@H](O)c1ccnc2ccc(O)cc12` is 98%; for `CCCCCc1cc(O)c2c(c1)OC(C)(C)CC2C1=CCN(Cc2cnc3ccccc3c2)CC1.Cl.O` (centres undefined) it is 98%.
The figure for `COC(C(=O)OCCC1CCCN1C)(c1ccccc1)c1ccccc1` (centres undefined) is 98%; for `Br.Cc1ccccc1C1=CCN(CCCN2c3ccccc3Sc3ccc(Cl)cc32)CC1` it is 90%.
The figure for `Cc1ccc(/C=C/C(=O)NC2CCC(CN3CCC(c4c[nH]c5ccccc45)CC3)CC2)cc1C` (centres undefined) is 100%; for `CC[C@H]1CN2CC[C@H]1C[C@H]2[C@H](O)c1cc(-c2cccc(C)c2)nc2ccc(OC)cc12.Cl` it is 100%; for `Cc1[nH]c2cc(F)ccc2c1C1=CCN(CCCCC2(C)C(=O)Nc3ccccc32)CC1` (centres undefined) it is 93%.
Molecule `CC[C@@]1(O)C(=O)OCc2c1cc1n(c2=O)Cc2c-1nc1cc3c(cc1c2CN1CCOCC1)OCO3.O=C(O)C(F)(F)F` displayed an Inhibition of 89%.
Molecule `O=C(NC1CCN(CC2(c3ccc(Cl)cc3)CCC2)CC1)c1cscn1` had an Inhibition of 98%.
The figure for `Cl.OC(CNC1CCCCCCC1)c1ccc(Cl)c(Cl)c1` (centres undefined) is 100%.
The figure for `O=C(C=Cc1cccc(Cl)c1Cl)NC1CCC(CN2CCC(c3c[nH]c4ccccc34)CC2)CC1` (centres undefined) is 83% and 100%.
The figure for `CC[C@H]1CN2CC[C@H]1C[C@H]2[C@H](O)c1cc(-c2cccc(F)c2)nc2ccc(OC)cc12.Cl` is 99%; for `Cn1c(C2CC3CCC(C2)N3CC2CCC(NC(=O)/C=C/c3ccc(Cl)c(Cl)c3)CC2)nc2ccccc21` (centres undefined) it is 100%.
In turn, `CC(C)CNCc1cccc(-c2cccc(CN(C(=O)NC3CCCCC3)C3CCN(Cc4ccccc4)CC3)c2)c1.O=C(O)C(F)(F)F` showed an Inhibition of 97%.

By Inhibition is commonly meant the percentage by which the read-out fell short of the control. Higher therefore signals strong suppression.
